Test results from the supplement of paper PMC10849652.
About 7,900 targets were measured; listed, in parts, are those with a hit and a random draw of the rest. About 0.6% of all pairs of compound and target were hits.

Experiments:
Test in all cases: log2 fold change, soluble protein after heating vs DMSO (PISA); higher = thermal stabilisation; K562 cells, 10 uM, 30 min; active = over 0.2 and 3.5 SD of the protein, either way, in both replicates (recomputed)
AAGAB = AAGAB (UniProt Q6PD74)
How it was run: (§1)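 Values are thermal stability changes relative to control samples and are taken from duplicates. They are stated as log2 fold changes. Before quantification by TMTpro 16plex LC-MS/MS with equalised channel sums, K562 cells at 2×10^6 cells/mL were treated with 10 μM compound for 30 min, heated in aliquots for 3 min across 48°C-58°C, pooled, extracted in PBS with 0.5% NP-40 at 4°C, and centrifuged at 21,000xg for 90 min to give the soluble supernatant.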

AAK1 [1] = molecular target: AAK1 (UniProt A0A096LP25)
How it was run: as §1

AAK1 [2] = molecular target: AAK1 (UniProt Q2M2I8)
Chain of AAK1 (UniProt Q2M2I8) (Q2M2I8 whole entry, looked up): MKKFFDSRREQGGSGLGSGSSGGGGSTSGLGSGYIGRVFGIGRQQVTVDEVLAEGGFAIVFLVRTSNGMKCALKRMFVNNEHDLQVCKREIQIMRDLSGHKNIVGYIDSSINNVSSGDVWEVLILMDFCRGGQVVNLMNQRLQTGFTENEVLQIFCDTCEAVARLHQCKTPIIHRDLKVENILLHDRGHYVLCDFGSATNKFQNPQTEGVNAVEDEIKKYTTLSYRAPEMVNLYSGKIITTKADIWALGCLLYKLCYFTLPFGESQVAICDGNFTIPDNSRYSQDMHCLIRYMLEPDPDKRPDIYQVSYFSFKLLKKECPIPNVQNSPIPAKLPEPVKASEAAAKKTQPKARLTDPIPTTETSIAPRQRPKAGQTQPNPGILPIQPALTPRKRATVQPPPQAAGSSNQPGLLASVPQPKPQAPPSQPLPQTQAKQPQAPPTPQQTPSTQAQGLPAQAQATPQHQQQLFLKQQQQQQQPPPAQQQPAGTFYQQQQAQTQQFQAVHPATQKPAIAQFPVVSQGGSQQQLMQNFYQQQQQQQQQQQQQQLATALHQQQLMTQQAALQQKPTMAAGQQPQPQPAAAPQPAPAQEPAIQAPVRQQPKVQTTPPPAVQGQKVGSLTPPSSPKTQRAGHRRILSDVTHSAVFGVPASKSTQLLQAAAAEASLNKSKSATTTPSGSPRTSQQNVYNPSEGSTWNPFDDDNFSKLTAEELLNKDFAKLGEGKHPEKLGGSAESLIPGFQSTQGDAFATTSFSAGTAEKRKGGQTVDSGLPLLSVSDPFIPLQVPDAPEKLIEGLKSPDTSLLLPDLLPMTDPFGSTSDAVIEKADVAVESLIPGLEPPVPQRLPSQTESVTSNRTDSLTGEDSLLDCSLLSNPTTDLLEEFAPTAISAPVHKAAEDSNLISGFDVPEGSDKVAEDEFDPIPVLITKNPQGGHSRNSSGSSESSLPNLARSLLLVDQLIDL
How it was run: as §1

Measured: log2 fold change

Chain of AAGAB (Q6PD74 whole entry, looked up): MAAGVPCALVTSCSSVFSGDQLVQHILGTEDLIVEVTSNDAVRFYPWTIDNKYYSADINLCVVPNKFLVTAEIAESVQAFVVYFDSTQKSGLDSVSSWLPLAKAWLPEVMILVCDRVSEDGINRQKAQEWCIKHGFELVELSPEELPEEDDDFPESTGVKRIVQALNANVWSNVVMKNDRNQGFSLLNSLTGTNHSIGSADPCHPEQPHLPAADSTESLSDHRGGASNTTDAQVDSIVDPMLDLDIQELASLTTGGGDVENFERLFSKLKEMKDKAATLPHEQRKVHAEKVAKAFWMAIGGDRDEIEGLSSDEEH

CC(C)N(C[C@H]1O[C@@H](n2cnc3c(N)ncnc32)[C@H](O)[C@@H]1O)[C@H]1C[C@@H](CCc2nc3cc(C(C)(C)C)ccc3[nH]2)C1 [pinometostat]
inactive: AAGAB 0.147 | AAK1 [1] -0.033 | AAK1 [2] -0.05

Cn1cc(-c2ccc3c(c2)CCN3C(=O)Cc2cccc(C(F)(F)F)c2)c2c(N)ncnc21
inactive: AAGAB -0.197 | AAK1 [1] -0.05 | AAK1 [2] -0.011

NC(=O)c1ccc2nc(-c3ccc(Oc4ccc(Cl)cc4)cc3)[nH]c2c1
inactive: AAGAB -0.068 | AAK1 [1] 0.02 | AAK1 [2] 0.005

NC(=O)c1cnc(N[C@@H]2CCCC[C@@H]2N)nc1Nc1cccc(-n2nccn2)c1
inactive: AAGAB -0.028 | AAK1 [1] 0.048 | AAK1 [2] 0.055

Cc1ccc(NC(=O)c2cccc(C(C)(C)C#N)c2)cc1Nc1ccc2ncn(C)c(=O)c2c1
inactive: AAGAB -0.153 | AAK1 [1] -0.131 | AAK1 [2] 0.01

Cc1cc(Nc2cc(N3CCN(C)CC3)nc(Sc3ccc(NC(=O)C4CC4)cc3)n2)n[nH]1 [tozasertib]
inactive: AAGAB 0.029 | AAK1 [1] 0.152 | AAK1 [2] 0.211

COC(=O)[C@H](CCSC)NC(=O)c1ccc(NC[C@@H](N)CS)cc1-c1ccccc1
inactive: AAGAB -0.029 | AAK1 [1] 0.023 | AAK1 [2] -0.044

COc1cc(Nc2ncc3c(n2)-c2ccc(Cl)cc2C(c2c(F)cccc2OC)=NC3)ccc1C(=O)O [alisertib]
inactive: AAGAB 0.062 | AAK1 [1] 0.002 | AAK1 [2] 0.576

Cc1nc(Nc2ncc(C(=O)Nc3c(C)cccc3Cl)s2)cc(N2CCN(CCO)CC2)n1 [dasatinib]
inactive: AAGAB -0.161 | AAK1 [1] -0.18 | AAK1 [2] -0.203

CCCc1cc(C)[nH]c(=O)c1CNC(=O)c1cc(-c2ccnc(N3CCN(C)CC3)c2)cc2c1cnn2C(C)C
inactive: AAGAB -0.02 | AAK1 [1] -0.026 | AAK1 [2] 0.08

COc1cc(C(=O)O)ccc1NC(=O)[C@@H]1N[C@@H](CC(C)(C)C)[C@](C#N)(c2ccc(Cl)cc2F)[C@H]1c1cccc(Cl)c1F [idasanutlin]
inactive: AAGAB -0.053 | AAK1 [1] -0.077 | AAK1 [2] -0.129

CC[C@H](C)[C@H](NC(=O)[C@H]([C@@H](C)CC)N(C)C(C)=O)C(=O)N[C@H](C(=O)N[C@@H](CC(C)C)C(=O)[C@@]1(C)CO1)[C@@H](C)O [epoxomicin]
inactive: AAGAB 0.006 | AAK1 [1] -0.098 | AAK1 [2] 0.031

Cc1cc(SCc2sc(-c3ccc(C(F)(F)F)cc3)nc2C)ccc1OCC(=O)O
inactive: AAGAB 0.051 | AAK1 [1] -0.048 | AAK1 [2] 0.096

CNC(=O)c1ccccc1Nc1nc(Nc2ccc(N3CCOCC3)cc2OC)ncc1Cl
inactive: AAGAB 0.112 | AAK1 [1] 0.333 | AAK1 [2] 0.281

O=C1c2ccccc2-c2n[nH]c3cccc1c23
inactive: AAGAB 0.01 | AAK1 [1] 0.254 | AAK1 [2] 0.319

CCn1cc(-c2ccnc3[nH]c(-c4cccc(CN(C)C)c4)cc23)c(-c2ccc(NC(=O)N(C)C)cc2)n1
inactive: AAGAB -0.018 | AAK1 [1] -0.031 | AAK1 [2] -0.141

NC1(c2ccc(-c3nc4ccn5c(=O)[nH]nc5c4cc3-c3ccccc3)cc2)CCC1
inactive: AAGAB -0.174 | AAK1 [1] 0.048 | AAK1 [2] -0.027

Cc1ccc(NC(=O)c2cccc(N(C)C)c2)cc1NC(=O)c1ccc(O)cc1
inactive: AAGAB -0.063 | AAK1 [1] -0.011 | AAK1 [2] 0

CN1CCN(CCOc2cc(OC3CCOCC3)c3c(Nc4c(Cl)ccc5c4OCO5)ncnc3c2)CC1 [saracatinib]
inactive: AAGAB 0.168 | AAK1 [1] 0.147 | AAK1 [2] 0

CN(C)CC(=O)Nc1ccc2[nH]c(=O)c3ccccc3c2c1
inactive: AAGAB 0.021 | AAK1 [1] 0.037 | AAK1 [2] 0.087

CNCc1ccc(-c2[nH]c3cc(F)cc4c3c2CCNC4=O)cc1 [rucaparib]
inactive: AAGAB 0.055 | AAK1 [1] 0.007 | AAK1 [2] -0.013
